Results from ChEMBL document CHEMBL3988442, “University of Dundee, Small-Polar-MMV Screening Library” (2021).
In all, about 48,000 compounds went through this assay and about 13,000 (27%) showed an effect of 50% or more. The list shows a part of the results.

What follows are compounds tested on Wolbachia pipientis (assay: Anti-Wolbachia Cell-Based Screen). Details: 5 µM.
Type: functional
Set-up: scale not given: in the data most compounds retested in dose-response had high values

Structure (SMILES)	Percent Effect [%]
Cc1sc2nc(SC(C)c3nc(C(C)(C)C)no3)nc(N)c2c1C (configuration not stated)	10.97
CS(=O)(=O)N1CCN(C(=O)c2cnn3c2OCCC3)CC1	124.7
CC(C)c1nc(O)c2nnn(C[C@H]3CCCN(Cc4cccs4)C3)c2n1	127.4
CC(C)(C(=O)NCc1ccccc1F)n1cc(Br)cn1	10.35
COc1c(F)cccc1C(=O)N(C)Cc1nc(-c2ccccn2)no1	-5.196
O=C(O)C(F)(F)F.O=C(O)C(F)(F)F.O=C(O)C(F)(F)F.c1ccc(CN2CCc3c(COCC4CC4)cncc3C2)nc1	97.89
CCc1cc(O)n2nc(C3CCN(C(=O)c4ccccn4)CC3)cc2n1	117.9
COc1ccccc1OC1(C(=O)O)CCN(c2nc(C)cnc2C)CC1	-31.32
Cc1cccc(N2N=C(C(=O)NC(C)Cc3ccco3)CCC2=O)c1 (configuration not stated)	19.33
O=C(c1cnc(-c2ccccc2)s1)N1CCOC2(CCCC2)C1	-9.958
CC[C@H]1CN(S(C)(=O)=O)CC[C@H]1CC(=O)NCCOC	0.9239
CCN(CC)C(=O)C1(NCc2nc(C)c(C)o2)CCCCC1	-3.366
CC(=O)N1CCCC2(CCN(Cc3ccc(Cl)c(C(F)(F)F)c3)C2)C1 (configuration not stated)	13.59
CC(=O)NCCC1CCN(c2nc(C(C)(C)C)nc3c2cnn3C)CC1	-2.953
CC1CN(c2ccc(C#N)cn2)CCN1c1ccc2nncn2n1 (configuration not stated)	-4.12
CCCc1cc(C(=O)NC2CCCCNC2=O)[nH]n1 (configuration not stated)	-7.069
Cc1ccc(NC2CCN(C(=O)CC3CCCO3)CC2)nn1 (configuration not stated)	6.763
COc1ccccc1OC1CCN(C(=O)C2CCCN(C)C2)CC1 (configuration not stated)	-2.238
O=C(NC1CCCC1)c1nc2c(o1)CN(C(=O)CCO)C2	3.342
O=C(c1cc(C2CC2)on1)N1C[C@H]2CC[C@](O)(c3ccccc3F)[C@H]2C1	127.6
CCC(=O)N(CC(N)=O)Cc1cccc(Oc2ccccc2)c1	9.242
CCC1CCCCN1S(=O)(=O)c1c(C)noc1C (configuration not stated)	-6.559
CNc1nc(C(=O)N2CCCn3nc(C(=O)N4CCCC4)cc3C2)cs1	132.4
Cc1cccc(N2CCC(N3CCC4(CN(C)C(=O)O4)C3)CC2)c1C (configuration not stated)	10.35
CC(C)(CNC(=O)c1ccco1)NC(=O)OC(C)(C)C	-7.413

Structure (SMILES)	Percent Effect [%]
CCn1nc(C)c(S(=O)(=O)Nc2ccccc2C(=O)OC)c1C	-6.756
O=C(C1CC=CC1)N1CCC2(CCC(=O)N2Cc2cccc(F)c2)CC1	-0.5854
Cn1cccc(NC(=O)COc2ccc(Br)cc2)c1=O	-13.39
O=C(OCc1cccs1)c1cccc(C(=O)N2CCCC2)n1	-3.794
c1ccc2nc(N3CCCC(Cn4cncn4)C3)cnc2c1 (configuration not stated)	3.637
CNC(=O)c1cccc(NCCOc2ccc(CC#N)cc2)c1C	12.16
CN(C)Cc1noc2c1CN(C(=O)c1ccncc1)CC2.O=C(O)C(F)(F)F.O=C(O)C(F)(F)F	-9.47
N#Cc1ccc(N2CCC(c3nccn3Cc3cscn3)CC2)nc1	4.95
CNS(=O)(=O)CC(=O)N(Cc1ccsc1)c1ccccc1	7.339
CCn1cnnc1C1CCN(C(=O)c2ccccc2F)CC1	104.8
Cc1cc(CN(C)C2CCCN(Cc3noc(C)n3)C2)on1 (configuration not stated)	4.561
Cc1n[nH]c(C2CN(CCNC3CCCCC3)CCO2)n1 (configuration not stated)	13.35
O=c1[nH]cnc2c1CCN(S(=O)(=O)c1cccc(OC(F)(F)F)c1)C2	122.9
Cc1ccccc1CNc1ccc(S(N)(=O)=O)c(C(F)(F)F)c1	-19.7
CCC(=O)N1CCN(C(=O)CCn2cccn2)CC1	5.19
CN1CC2(CCCN(Cc3ccccc3OCC(=O)O)C2)OC1=O (configuration not stated)	0.6132
O=C(CN1CC(n2cccn2)C1)NCCCN1CCCC1=O	95.99
CCn1ccnc1CN1CCCC1Cn1cc(C)cn1 (configuration not stated)	134.6
COc1ccc2[nH]nc(CN3CCC(C(C)N(C)C)CC3)c2c1 (configuration not stated)	2.332
O=C1NCCN1C1CCN(Cc2coc(-c3ccccc3)n2)CC1	93.32
NC(=O)CC1CCN(c2ncnc3cccc(F)c23)CC1	0.8232
CC(C)c1nccn1CCC(=O)N1CCCCC1c1ccn[nH]1 (configuration not stated)	89.39
CCN(CC)C(=O)CN1CCCC1C(=O)N(C)C (configuration not stated)	1.193
O=C(CC1CCCC1)N1CCN(c2ccc(-n3cncn3)nn2)CC1	17.68
O=C(c1cnnn1-c1ccccc1)N1CCCC(c2ccn[nH]2)C1 (configuration not stated)	106

Structure (SMILES)	Percent Effect [%]
O=C(CCn1ccc2ccccc21)N1CCC(Nc2cccnn2)CC1	-13.71
CNC(=O)c1cnc(/C=C/c2ccc(OC)c(O)c2)s1	-1.59
CCc1nsc(N2CCN(Cc3ccno3)CC2)n1	-4.168
CCN1CCc2[nH]cnc2C12CCN(c1ccc(Cl)c(C(=O)O)n1)CC2	-7.204
CNS(=O)(=O)c1csc(C(=O)NCc2sccc2C)c1	-10.67
O=C(CCCn1cncn1)NC1CCc2nccn2C1 (configuration not stated)	92.38
CC[C@@]1(O)CCN(C(=O)c2ccc(SC)cc2)C[C@H]1O	-2.102
O=C(NCc1cccnc1OCC(F)(F)F)N1CCOCC1	-14.27
CN(C)c1ncc(NS(=O)(=O)c2ccc(OC(F)(F)F)cc2)cn1	123.3
Cc1ccsc1[C@@H]1CCN(C(=O)Cc2ccc(O)cc2)C[C@H]1O	-5.599
CSc1ccc2cc(CN(C)CCCN(C)C)c(=O)[nH]c2c1	-7.905
O=C(O)C(F)(F)F.O=C(c1ccncc1)N1CCCn2nnc(COCCO)c2C1	26.37
N#Cc1ccccc1OCCN1CCCCC1C(=O)N1CCOCC1 (configuration not stated)	9.052
CC(c1ccccc1F)N(C(=O)CSCC(N)=O)C1CC1 (configuration not stated)	-1.119
CNc1cc(C)nc(NC2CCCN(C3Cc4ccccc4C3)C2)n1 (configuration not stated)	9.514
CC1(C)[C@H]2CC=C(CN3CCCn4nc(C(=O)NCCO)cc4C3)[C@@H]1C2	10.58
COCCOc1ccccc1CNCc1c(C)nn(C)c1N(C)C	3.924
Cc1ccc(C(=O)N2CCSCC2)cc1NC(=O)NCCO	-7.623
Cc1cc(C)n(CC(=O)N2CCC(c3ccn4nccc4n3)CC2)n1	104.2
O=C1CC(N(C(=O)CCc2c[nH]c3ccccc23)C2CC2)C(=O)N1 (configuration not stated)	78.13
Cn1cc(CN2CCc3onc(C(=O)N4CCCC4)c3C2)cn1.O=C(O)C(F)(F)F	123
CCC(NC(=O)c1cnc(N(C)C)nc1C)c1ccncc1 (configuration not stated)	-21.92
CCc1nnc2n1CCN(Cc1ccc3c(c1)OCCO3)C2	1.979
NC(=O)C1CCN(S(=O)(=O)c2cnn(-c3ccccc3)c2)C1 (configuration not stated)	-1.203
COc1cc(C)c(CN2CCC3(CC2)[C@H](O)C[C@@H]3OCCN)cc1C	3.65

Structure (SMILES)	Percent Effect [%]
CCOC(=O)CCC(=O)N1CCC(Oc2ccc(C(F)(F)F)cn2)CC1	3.938
O=C(O)C(F)(F)F.c1csc(CN2CCc3onc(Cn4cccc4)c3C2)c1	-13.64
Cn1cc(C#N)cc1C(=O)N1CCC2(CCCN(CC3CCC3)C2=O)C1 (configuration not stated)	-29.9
CCOc1ccc(C(=O)CCC(=O)NCc2cncn2CC)cc1C	-8.028
Cc1cccc(N2CCN(CCC(=O)NCc3cccnc3)CC2)c1	6.039
CC(c1nc(C(C)(C)C)no1)N1CCN(Cc2ccc(C#N)cc2)CC1 (configuration not stated)	107.5
CCCN(CCO)C(=O)C1CCC(=O)N(CCc2ccc(Cl)cc2)C1 (configuration not stated)	-1.106
COCc1noc(-c2ccc(N(C)Cc3ncccc3C)nc2)n1	79.04
COc1ncnc(N)c1CNCC(C)Oc1ccccc1Cl (configuration not stated)	-1.664
COc1ccccc1N1CCN(CC[C@H](O)c2ccccc2)CC1=O	-5.081
CS(=O)(=O)N1CCCC(Cc2ccnc3ccncc23)CC1 (configuration not stated)	72.88
Cc1nn(C)c(N2CCOCC2)c1CNCc1ccnc(N(C)C)c1	-0.1268
Nc1ccnn1C1CCN(Cc2ccccc2)C1 (configuration not stated)	-4.351
COc1cc(-c2nccn2CCn2cccn2)cc2c1OCO2	-19.98
Cc1cc(OCC(=O)N2CCCC(c3ccn[nH]3)C2)no1 (configuration not stated)	1.786
Cc1ccc(CN2CCS(=O)(=O)C(C)(C)C2)cc1C	113.6
COc1cc(/C=C/c2ncc(C(=O)O)s2)cc(Cl)c1OC	96.03
NCCC1CN(c2nc(-c3ccccc3)nc3c2CCNC3)CCO1 (configuration not stated)	-13.03
Cc1cnc(C(=O)N2CCCCC2c2ccc(CN(C)C)cc2)cn1 (configuration not stated)	6.216
Cc1csc(CCNC(=O)C2CCCN(C3CCOCC3)C2)n1 (configuration not stated)	-10.65
Cc1cc(C(=O)N2CCC(C)CC2)ccc1NS(C)(=O)=O	7.517
CCCc1nccn1-c1ccc(C(C)O)cc1 (configuration not stated)	-9.636
